Results on 94 compounds are retold here after PubChem BioAssay AID1851 (National Center for Advancing Translational Sciences (NCATS), 2009).

The whole screen tested about 16,000 compounds, of which about 5,100 (32%) were called active. Not shown: some 25% with an inconclusive outcome. Some of the results follow. Values without a mark were called inactive. Calls follow the shape of the dose curve; as a rule, active = well fitted curve in the direction sought with a large enough effect; inconclusive = small, poorly fitted or top-dose-only effect, or effect the other way; inactive = no such curve, though single readings can be large or run the other way.
% is scaled to controls: 0 for no effect and ±100 for the full control effect.

The experiment deals with Cytochrome P450 3A4 (Homo sapiens) (UniProt P08684). As to the kind of experiment: Cytochrome panel assay with activity outcomes. The following applies: recombinant CYP, pro-luciferin dealkylation, luminescence, p450-cyp3a4; series mostly up to 57.1 µM.
Chain of Cytochrome P450 3A4 (Homo sapiens) (P08684 whole entry, looked up): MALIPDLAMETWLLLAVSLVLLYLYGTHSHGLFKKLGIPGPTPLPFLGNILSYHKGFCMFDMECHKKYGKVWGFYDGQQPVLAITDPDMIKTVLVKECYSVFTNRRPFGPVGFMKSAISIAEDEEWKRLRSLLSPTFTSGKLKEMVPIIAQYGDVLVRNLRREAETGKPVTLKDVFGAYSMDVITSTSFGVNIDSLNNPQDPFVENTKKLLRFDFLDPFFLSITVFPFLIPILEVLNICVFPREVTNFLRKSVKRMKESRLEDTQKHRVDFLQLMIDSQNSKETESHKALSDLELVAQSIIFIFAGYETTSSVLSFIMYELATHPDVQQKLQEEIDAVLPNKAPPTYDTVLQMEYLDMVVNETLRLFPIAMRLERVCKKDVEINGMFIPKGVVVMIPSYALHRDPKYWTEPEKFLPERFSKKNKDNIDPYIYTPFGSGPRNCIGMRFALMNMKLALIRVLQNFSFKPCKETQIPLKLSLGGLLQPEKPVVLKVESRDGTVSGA
In the case of `CS(=O)(=O)N1CCC2(CCN(c3ccccc3)CC2)CC1`, the AC50 entry was “inactive”.
On the same count and under the same terms, the same measure for `O=C(CSc1nnc(Cn2nnc3ccccc32)o1)Nc1cccc(Cl)c1`: 8.91 µM (active); for `COc1cc(OC)c(C#N)c(S(=O)(=O)Cc2ccccc2)c1`: 25.1 µM (active).
On the same count and under the same terms, the same measure for `C[C@](N)(COP(=O)(O)O)C(=O)O`: “inactive”; for `Cc1ccc2c(c1)N(CC(=O)NC1CCCc3ccccc31)C(=O)CO2` (centres undefined): 7.08 µM (active).
As to `O=C(N=NC(=O)c1ccc2c(O)n(C3CCCCC3)c(O)c2c1)c1cccnc1`, the AC50 was 11.2 µM (active).
The same measure, in the same setting: the same measure for `CC(=O)Nc1ccc(NC(=O)CSc2nnc(-c3ccccc3)n2Cc2ccc3c(c2)OCO3)cc1`: 3.55 µM (active).
With `CCn1c2ccccc2c2cc(NC(=O)C(C)Oc3ccc(OC)cc3)ccc21` (centres undefined), the AC50 was 6.31 µM (active).
Still for that read-out and setting: to `O=C1C2Sc3[nH]c(=O)sc3C(c3ccccc3)C2C(=O)N1c1ccccc1` (centres undefined) belongs 7.94 µM (active).
As to `N=C(c1ccc2ccccc2c1)c1ccccc1Cc1ccccc1`, the activity, negative = inhibition was -11.9% [at 11.4 µM].
With `O=C(O)/C=C\C(=O)Nc1cccc2c1-c1ccccc1C2=O`, the activity, negative = inhibition was -10.9% [at 11.4 µM].
`Cc1ccc(-n2c(SCC(=O)NCc3ccco3)nc3sc4c(c3c2=O)CC(C)(C)SC4)cc1`: the AC50 was 2 µM (active).
The same measure, in the same setting: to `O=C(c1nn(Cc2ccccc2)c(=O)c2ccccc12)N1CCN(C/C=C/c2ccccc2)CC1` belongs 2.24 µM (active); to `S=c1nc(-c2ccccc2)oc2c1CCCC2`, “inactive”; to `COC(=O)[C@@H]1C[C@H]1[C@@H](NC(C)=O)c1ccccc1`, “inactive”.
Consider `O[C@@H]1[C@@H](OCc2ccccc2)OC[C@H](O)[C@@H]1O`, for which the activity, negative = inhibition is -2.87% [at 11.4 µM].
As for `O=C(O)/C(=C\c1ccc(O)cc1)c1cccc2ccccc12`, the activity, negative = inhibition was -2.12% [at 11.4 µM].
As for `CC1CCc2cc(F)ccc2N1C(=O)CSc1nnc2c(n1)[nH]c1ccc(F)cc12` (centres undefined), the AC50 was 2 µM (active).
The same measure, in the same setting: the same measure for `Cc1cnc(CNc2ncnc3ccc(-c4ccccc4CN(C)C)cc23)cn1`: “inactive”; for `Cc1ccn2cc(CSc3ccccc3N)nc2c1`: 3.98 µM (active).
In the case of `O=C(O)[C@H](/C=C\c1ccccc1)c1ccccc1`, the activity, negative = inhibition was -11.9% [at 11.4 µM].
`CN(C)S(=O)(=O)Oc1ccc(Cl)cc1C(=O)Nc1cccc(C(F)(F)F)c1`: the AC50 was 12.6 µM (active).
As to `Cc1cc(OC(=O)c2ccccc2Br)cc(=O)n1C`, the activity, negative = inhibition was -13.2% [at 11.4 µM].
Consider `Cc1cccc(NC(=O)CSc2nnc(-c3ccco3)c(-c3ccco3)n2)c1C`, for which the AC50 was 15.8 µM (active).
As for `COc1ccc(C(Cl)=C(c2ccc(OC)cc2)c2ccc(OC)cc2)cc1`, the activity, negative = inhibition was -23.8% [at 25.6 µM].
With `COCCN1CN=C(Nc2nc3ccccc3o2)NC1`, the AC50 entry was “inactive”.
As for `C[C@@H]1NCC[C@H](CC(=O)O)[C@H]1CC(=O)O`, the activity, negative = inhibition is 0.412% [at 11.4 µM].
Same read-out and setting: the same measure for `COCC(=O)N(C)c1nnc(-c2ccc([N+](=O)[O-])cc2)s1`: -5.26% [at 2.29 µM].
Consider `FC(F)(F)c1nnc(-c2ccccc2)nc1Sc1ccccc1`, for which the AC50 result is “inactive”.
Take `COc1ccccc1N1CCN(c2nc(-c3ccccc3)cc(C(F)(F)F)n2)CC1`: the AC50 entry is “inactive”.
As to `CCCCn1nnnc1SCC(=O)N1CCCC1`, the AC50 result was “inactive”.
`COc1ccc(O)c(/C=N/NC(=O)CSc2nnc(C)n2-c2ccccc2)c1`: the AC50 is 7.94 µM (active).
Consider `COc1ccc(N(C(=O)COc2ccccc2OC)S(=O)(=O)c2ccc(C)cc2)cc1`, for which the AC50 was 25.1 µM (active).
The same measure, in the same setting: to `COc1ccc(N(CC(=O)Nc2cccc(C)c2)S(=O)(=O)c2c(C)n[nH]c2C)cc1` belongs 3.16 µM (active); to `Clc1ccc2c(c1)C=Nc1c(NCc3ccccc3)ncnc1O2`, “inactive”.
Turning to `O=C(O)[C@@H]1C[C@@H](C(=O)O)N1`, the AC50 result was “inactive”.
The same measure, in the same setting: to `Cc1ccc(NC(=O)/C(=C\c2cccnc2)NC(=O)c2ccco2)cc1` belongs “inactive”; to `Cc1ccc(Nc2ccc(-n3ccnc3)nn2)cc1C`, 0.0794 µM (active); to `COc1ccccc1CN1CCC2(CCNCC2)CC1`, “inactive”.
Turning to `CC1(C)C(=O)C(c2ccccc2)=C2CN3C(=O)N(CCc4ccccc4)C(=O)C3(Cc3ccccc3)C=C21` (centres undefined), the AC50 is 2 µM (active).
Same read-out and setting: the same measure for `S=C(Nc1ccccc1)N1CCCCC1`: “inactive”.
Still for that read-out and setting: the same measure for `CN1CCN(c2ncc3nc(-c4ccccc4)c(=O)n(Cc4ccc(F)cc4)c3n2)CC1`: “inactive”; for `O=C(c1n[nH]c(=O)c2ccccc12)N1CCN(C2c3ccccc3-c3ccccc32)CC1`: 11.2 µM (active).
Regarding `COc1ccccc1-c1nc(NC2CC2)c2ccccc2n1`, the AC50 was 12.6 µM (active).
Still for that read-out and setting: the same measure for `O=C(c1ccccc1)c1ccc2nc(-c3ccc(NC(=O)c4ccccc4F)cc3)[nH]c2c1`: “inactive”.
For the compound `Cc1nnc(S(=O)(=O)c2ccc(N=Nc3c(N)nc(N)nc3N)cc2)s1`, the activity, negative = inhibition is 4.76% [at 11.4 µM].
For `Cc1ccc2c(c1)/C(=N/OC(=O)c1ccc(F)cc1)CCS2`, the AC50 result is “inactive”.
Same read-out and setting: to `c1ccc2c(c1)ncn2Cc1nnc2sc(-c3ccc4c(c3)OCO4)nn12` belongs 2.24 µM (active); to `Cn1c(=O)c2[nH]c(C3CCCC3)nc2n(C)c1=O`, “inactive”.
Still for that read-out and setting: to `CCC(CC)C(=O)Nc1cccc(C(=O)Nc2ccc(OC)cc2[N+](=O)[O-])c1` belongs “inactive”.
The same measure, in the same setting: to `CN(C)S(=O)(=O)c1cc([N+](=O)[O-])ccc1N1CCCCCC1` belongs 12.6 µM (active).
As to `CCN(CC)C(=O)c1sc2[nH]c(=S)n(-c3ccccc3)c(=O)c2c1C`, the AC50 result was “inactive”.
Still for that read-out and setting: to `CNc1ncncc1-c1ccccc1C` belongs 0.631 µM (active); to `CCOC(=O)n1ccn(C)c1=S`, “inactive”.
`COC(=O)N1CCC2(CCN(C(=O)Nc3cccc(F)c3)CC2)CC1`: the AC50 entry is “inactive”.
The same measure, in the same setting: to `COc1ccc(CNc2ccnc(-c3ccc(N(C)C)cc3)n2)c(OC)c1` belongs 12.6 µM (active).
On to `CN(CC(=O)O)Cc1c(O)c(Cl)cc(Cl)c1Cl`, for which the activity, negative = inhibition was -14.8% [at 11.4 µM].
`O=C(O)c1ccc(CNCc2ccccc2)cc1`: the activity, negative = inhibition is -2.73% [at 11.4 µM].
Regarding `CC(C)[C@H](NC(=O)OC(C)(C)C)[C@@H](O)CC(=O)OC(C)(C)C`, the activity, negative = inhibition is -23.3% [at 11.4 µM].
As for `CC1(C)Cc2ccccc2C(NNC(=O)c2ccncc2)=N1`, the AC50 is 8.91 µM (active).
On to `Cn1cc(-c2nc3cnc(N4CCNCC4)nc3n(C)c2=O)c2ccccc21`, for which the AC50 was 20 µM (active).
For the compound `O=C(Nc1cccc(OC(=O)c2ccco2)c1)c1ccco1`, the activity, negative = inhibition was 3.14% [at 11.4 µM].
On to `Cc1ccc(C(=O)COC(=O)CNC(=O)Cc2ccccc2)cc1[N+](=O)[O-]`, for which the AC50 result is “inactive”.
Still for that read-out and setting: the same measure for `N#Cc1ccccc1-c1ccc2ncnc(NCCN3CCOCC3)c2c1`: 10 µM (active); for `CC(C)Cn1cnc2c(SCc3ccc(Cl)cc3Cl)nc(N)nc21`: 3.98 µM (active).
Consider `COc1cccc2c1OC[C@@H](CO)[C@H]2N(C)C(=O)Nc1ccc(Cl)cc1Cl`, for which the AC50 was 14.1 µM (active).
As to `Cc1ccc(OC(=O)c2ccc(N3CCOCC3)c([N+](=O)[O-])c2)cc1`, the AC50 result was “inactive”.
Same read-out and setting: the same measure for `N[C@@H](CO)C(=O)O`: “inactive”; for `NCCNC(=O)c1ccc(Cl)cc1`: “inactive”.
As for `CCCCCC(=O)Nc1cc2[nH]c(=O)cc(COC)c2cc1C`, the AC50 entry was “inactive”.
As for `COc1ccc(C(=O)NCC(c2ccc(F)cc2)N2CCOCC2)cc1S(=O)(=O)N1CCCC1` (centres undefined), the AC50 entry is “inactive”.
Regarding `O=C1CCC(c2ccccc2)(c2ccccc2)CC1`, the activity, negative = inhibition is 10.5% [at 11.4 µM].
As for `CCOC(=O)C1=C(c2ccccc2)N=c2s/c(=C\c3ccc(O)cc3)c(=O)n2C1c1cccs1` (centres undefined), the AC50 was 3.55 µM (active).
Still for that read-out and setting: the same measure for `CCCCCCCCCCCCC/C=C\[C@@H](O)[C@H](CO)NC(C)=O`: “inactive”; for `CN1CCN(C(=O)c2ccc(-n3cccc3)cc2)CC1`: “inactive”; for `Cc1ccc(NC(=O)CCc2ccc(S(=O)(=O)NC3CCCCC3)cc2)cc1`: 0.891 µM (active).
For `CCCCN(CC)C(=O)Cc1ccccc1OC`, the AC50 is 15.8 µM (active).
As for `COc1ccc(-c2nc3cnc(N4CCOCC4)nc3n(C[C@H]3CCCO3)c2=O)cc1`, the AC50 entry was “inactive”.
Consider `Cc1noc(C)c1C(=O)N1CCC2(CCN(C(=O)NC(C)C)CC2)CC1`, for which the AC50 entry was “inactive”.
On to `COc1ccccc1-c1cc(C(F)(F)F)nc(S(=O)(=O)CCCC(=O)NC(C)C)n1`, for which the concentration at half-maximal activity (AC50) was 12.6 µM (active).
Still for that read-out and setting: the same measure for `Cc1nnc(SCC(=O)Nc2nccs2)[nH]c1=O`: “inactive”; for `CSc1ccc(NC(=O)NCCN2CCc3ccccc3C2)cc1`: “inactive”.
On the same count and under the same terms, to `Cc1noc(C)c1CS(=O)(=O)c1ccc(Br)cc1` belongs 15.8 µM (active).
With `CCn1cc(C(=O)O)c(=O)c2cnc(N3CCNCC3)nc21`, the AC50 result is “inactive”.
In the case of `O=C1/C(=C\c2ccccn2)SC(=S)N1Nc1ncc(C(F)(F)F)cc1Cl`, the AC50 is 3.16 µM (active).
The same measure, in the same setting: to `CN(CC(=O)Nc1ccc(F)c(F)c1)S(=O)(=O)c1cccc2nsnc12` belongs 5.01 µM (active); to `CCn1c(=O)cc(SCC(=O)Nc2cc(OC)c(OC)c(OC)c2)c2ccccc21`, 5.01 µM (active).
For `CN(C)CCNS(=O)(=O)N(C)C`, the activity, negative = inhibition is -13.5% [at 11.4 µM].
For the compound `N#Cc1cccc(-c2ccc3ncnc(NCc4cccs4)c3c2)c1`, the AC50 is 3.16 µM (active).
For the compound `COc1cccc(Cn2c(=O)c(-c3cn(C)c4ccccc34)nc3cnc(OC)nc32)c1`, the AC50 was 7.94 µM (active).
For the compound `O=C(O)CSCNC(=O)CC12CC3CC(CC(C3)C1)C2`, the AC50 was 0.224 µM (active).
Same read-out and setting: to `COc1cccc(C(=O)/C=C/c2ccc(SC)cc2)c1` belongs 3.98 µM (active); to `CC(=O)c1cc(C#N)c(Oc2ccc(F)cc2)nc1C`, “inactive”.
On to `Clc1ccc(CSC2=NCCN2)cc1Cl`, for which the activity, negative = inhibition is -8.56% [at 11.4 µM].

As usually defined, the AC50 is the midpoint of the concentration-response curve, whichever way the signal moves.
